Assay results published in PubChem BioAssay (NCATS).
Results filed as inconclusive are left out. A number with no mark means an inactive call. Calls come from the whole dose curve; as a rule, active = well fitted curve in the direction sought with a large enough effect; inconclusive = small, poorly fitted or top-dose-only effect, or another doubt; inactive = no such curve, though single readings can be large; an effect the other way counts as inactive or inconclusive.

Target: Aldehyde dehydrogenase, mitochondrial (Homo sapiens) (UniProt P05091)
Test: qHTS for Inhibitors of the Aldehyde Dehydrogenase Family (ALDH2) Primary screen (AID 2061308);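 note: plate controls were vehicle for no effect and reference inhibitor for full effect; nearly all actives have a fitted effect of over 55% in size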
Settings: ALDH2 enzyme inhibition qHTS, 1536-well; series mostly up to 56 µM; activity change, negative = inhibition: at the top concentration

Point of comparison: `Cc1ccc(NC(=O)C2(c3ccc4c(c3)OC(F)(F)O4)CC2)nc1-c1cccc(C(=O)O)c1`, “activity change, negative = inhibition” value 10.5%. Against it:
- Clc1cccc(-n2nnnc2NCc2ccccc2Oc2ccccn2)c1Cl — lower, 4.05%
- Nc1nc(O)c(C2=C3C(=Nc4ccccc43)C(=O)NCC2)[nH]1 — lower, 3.5%
- CC1CC(=O)C2=C(C1)C1OC1C1(O)C2C(=O)c2cccc(O)c2C1O (configuration not stated) — lower, -12.7%

For `COc1c2c(c(CO)c3c1C(=O)OC3)OC1(C)CCC3(O)C(C)(C)OC(=O)CCC3(C)C1C2` (configuration not stated), the “activity change, negative = inhibition” value was -14.4% [at 28 µM].

`COC(=O)[C@H](O)[C@H]1C(C)(C)[C@H](OC(=O)C(C)C)[C@@]2(O)C(=O)[C@]1(C)C1CC[C@]3(C)C(CC(=O)O[C@H]3c3ccoc3)[C@]13O[C@@H]32` (some centres not stated) was tested, and the “activity change, negative = inhibition” value was -16.6% [at 16.9 µM].

Target: Retinaldehyde dehydrogenase 3 (Homo sapiens) (UniProt P47895)
Test: qHTS for Inhibitors of the Aldehyde Dehydrogenase Family (ALDH1A3) Validation screen (AID 2061312); note: % is set by controls: 0 for no effect and ±100 for the full control effect; nearly all actives have a fitted effect of over 45% in size
Settings: ALDH1A3 enzyme inhibition qHTS validation, fluorescence; series mostly up to 84.7 µM; activity change, negative = inhibition: at the top concentration

Point of comparison: `COCCN1CCN(Cc2ccc(-c3n[nH]c4c3C(=O)c3c(NC(=O)NN5CCOCC5)cccc3-4)cc2)CC1`, “activity change, negative = inhibition” value 108%. Against it:
- COc1ccc2c(OCc3nnc4ccc(-c5ccccc5)nn34)ccnc2c1 — lower, 13.1%
- Cc1cc(N2CCOCC2)ccc1Nc1nc(NC2CCCCC2)c2[nH]cnc2n1 — lower, 24.8%
- COc1nc(C)cnc1NS(=O)(=O)c1cccnc1-c1ccc(-c2nnco2)cc1 — lower, -3.47%
- Nc1ncnc2c1c(-c1cnc3[nH]ccc3c1)nn2C1CCCC1 — lower, 26.4%
- COC(=O)Nc1nc2ccc(C(=O)c3ccc(F)cc3)cc2[nH]1 — lower, -15.9%
- Cc1cc(Nc2nc(N[C@@H](C)c3ncc(F)cn3)ncc2Cl)n[nH]1 — lower, 9.5%
- Cc1ccc2nc(NC(=O)CSc3nc4c(c(=O)n3-c3ccccc3)SCC4)sc2c1 — lower, -7.81%
- COc1ccc2nc3n[nH]c(C)c3c(NCCOCCO)c2c1 — higher, 154%
- CC(C)CNc1ccnc(NCc2csc(-c3ccccc3)n2)n1 — higher, 254%
- NC(=O)c1cccc2cn(-c3ccc([C@@H]4CCCNC4)cc3)nc12 — higher, 118%
- COCCCOc1ccnc(CS(=O)c2nc3ccccc3[nH]2)c1C (configuration not stated) — lower, -14.6%
- CCOC(=O)C1=C(C)NC2=C(C(=O)CC(C)(C)C2)C1c1ccc(-c2ccccc2)cc1 (configuration not stated) — lower, 35.8%
- CC(C)[C@@H](c1ccc(C(F)(F)F)cc1CN(Cc1cc(C(F)(F)F)cc(C(F)(F)F)c1)c1nnn(C)n1)N1CCC(C(=O)O)CC1 — lower, 4.07%
- Cc1ccc(NC(=O)C2(c3ccc4c(c3)OC(F)(F)O4)CC2)nc1-c1cccc(C(=O)O)c1 — lower, -12.8%
- Clc1cccc(-n2nnnc2NCc2ccccc2Oc2ccccn2)c1Cl — lower, -32.6%
